According to PubChem BioAssay (Tox21):
Records with an inconclusive call do not appear. Activity calls are given as the source filed them. Unless noted, calls follow the shape of the full dose curve.

What was measured:
[1] = Nuclear factor erythroid 2-related factor 2/antioxidant responsive element (Nrf2/ARE) small molecule agonists: qHTS cell viability counter screen in human keratinocytes (AID 1919968; active = well fitted curve in the direction sought with a large enough effect in the repeat runs; an effect the other way counts as inactive or inconclusive; also: nearly all actives have a fitted effect of over 55% in size)
How it was run: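 In human HaCaT keratinocytes stably expressing an ARE-driven luciferase, compound exposure lasted 23 h at 37 C under 5% CO2. Viable cells are quantified with a protease-based fluorogenic reagent (CellTiter-Fluor) read 1 h after addition.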

[2] = Nuclear factor erythroid 2-related factor 2/antioxidant responsive element (Nrf2/ARE) small molecule agonists: luciferase reporter gene qHTS assay in human keratinocytes (AID 1919969); also: nearly all actives have a fitted effect of over 35% in size
[3] = target: Gonadotropin-releasing hormone receptor (Homo sapiens) (UniProt P30968); test: Human gonadotropin-releasing hormone receptor (GnRHR) small molecule agonists, calcium flux assay in GnRHR-HEK293 cells (AID 1920063); also: nearly all actives have a fitted effect of over 35% in size
Sequence of Gonadotropin-releasing hormone receptor (Homo sapiens) (P30968 whole entry, looked up): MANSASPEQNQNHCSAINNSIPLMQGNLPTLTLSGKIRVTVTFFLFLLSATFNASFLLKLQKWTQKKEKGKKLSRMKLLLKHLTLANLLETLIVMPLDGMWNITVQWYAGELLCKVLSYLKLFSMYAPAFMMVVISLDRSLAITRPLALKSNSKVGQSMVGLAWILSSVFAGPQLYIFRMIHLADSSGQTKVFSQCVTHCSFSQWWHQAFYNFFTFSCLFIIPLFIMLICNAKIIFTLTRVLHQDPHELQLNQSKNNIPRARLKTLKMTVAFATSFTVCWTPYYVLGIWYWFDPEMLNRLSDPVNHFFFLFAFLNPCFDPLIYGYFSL
How it was run: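 Intracellular calcium rise is the read-out: engineered human GnRHR HEK293 cells, dye-loaded, are exposed to DMSO-dissolved compounds and fluorescence at Ex/Em 480/540 is tracked for 3 min.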

[4] = target: KiSS-1 receptor (Homo sapiens) (UniProt Q969F8); test: Human kisspeptin (KISS1R) small molecule agonists, calcium flux assay in KISS1R-HEK293 cells (AID 1920064; active = well fitted curve in the direction sought with a large enough effect in the repeat runs; an effect the other way counts as inactive or inconclusive)
Sequence of KiSS-1 receptor (Homo sapiens) (Q969F8 whole entry, looked up): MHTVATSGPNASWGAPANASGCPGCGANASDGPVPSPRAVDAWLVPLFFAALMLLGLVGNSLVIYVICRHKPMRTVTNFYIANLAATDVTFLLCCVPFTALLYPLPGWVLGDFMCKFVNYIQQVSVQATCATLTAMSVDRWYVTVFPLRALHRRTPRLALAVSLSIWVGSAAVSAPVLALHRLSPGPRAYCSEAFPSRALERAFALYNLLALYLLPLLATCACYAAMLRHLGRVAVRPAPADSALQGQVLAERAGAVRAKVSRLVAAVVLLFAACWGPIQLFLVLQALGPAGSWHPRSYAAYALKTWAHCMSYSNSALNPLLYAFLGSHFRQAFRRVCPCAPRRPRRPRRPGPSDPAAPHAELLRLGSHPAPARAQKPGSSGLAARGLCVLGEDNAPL
How it was run: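 Concentration-response testing used 15 concentrations in triplicate on human KISS1R-expressing HEK293 cells. Calcium-dependent fluorescence (Ex/Em 480/540) was followed kinetically for 3 min after compound transfer.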

[5] = G protein-coupled receptor (GPCR) small molecule agonists, calcium flux assay: HEK293 wild type cell line counter screen (AID 1920065)
How it was run: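 Fluorescence intensity signals activation. After overnight (18 h) culture and a 1 h calcium dye load at 37 C, compounds are added by pin tool and the plate read at 480/540 nm for 3 min in 1 s steps.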

[6] = p53 small molecule agonists, cell-based qHTS assay with human liver microsomes (AID 1963577);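 also: p53 response element beta-lactamase reporter cells with liver microsomes plus NADPH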
How it was run: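 Steps: plate p53RE-bla cells, incubate 5 h at 37 C; add compound in DMSO; add microsomes (0.5 mg/mL final) and NADPH (0.5 mg/mL final); incubate 16 h at 37 C; add LiveBLAzer, 2 h RT; read fluorescence.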

[7] = p53 small molecule agonists, cell-based qHTS assay with rat liver microsomes (AID 1963578)
How it was run: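 Metabolic activation is supplied by rat liver microsomes with NADPH (each 0.5 mg/mL final). p53RE-bla cells incubate with compound 16 h at 37 C; reporter activity is measured by LiveBLAzer fluorescence.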

[8] = p53 small molecule agonists, cell-based qHTS assay with human liver microsomes: qHTS cell viability counter screen (AID 1963579); also: nearly all actives have a fitted effect of over 45% in size
How it was run: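 After the 460/530 nm beta-lactamase read, CellTiter-Glo was added to the same wells and luminescence measured after 30 min at room temperature, giving viability of p53RE-bla cells treated 16 h with compounds plus microsomes and NADPH.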

[9] = p53 small molecule agonists, cell-based qHTS assay with rat liver microsomes: qHTS cell viability counter screen (AID 1963580); also: nearly all actives have a fitted effect of over 45% in size
How it was run: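 After the beta-lactamase ratio was read, CellTiter-Glo was added to the same wells and luminescence measured at 30 min; cells had been treated 16 h at 37 C with compounds, rat liver microsomes and NADPH (0.5 mg/mL final each).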

[10] = p53 small molecule agonists, cell-based qHTS assay: qHTS cell viability counter screen (AID 1963581); also: nearly all actives have a fitted effect of over 45% in size
How it was run: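 Luminescence from CellTiter-Glo, reflecting ATP content, serves as the cytotoxicity measure; it is taken after the 2 h reporter substrate step in HCT-116 p53RE-bla cells dosed for 16 h at 37 C.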

[11] = p53 small molecule agonists, cell-based qHTS assay (AID 1963582; active = well fitted activation curve with a large enough effect in the signal ratio in the repeat runs, not every such curve was filed as active; the % refers to the signal ratio)
How it was run: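 After plating, p53RE-bla cells sat 5 h in the incubator; compounds or DMSO vehicle were pinned in; a 16 h incubation at 37 C followed; FRET substrate was added and, 2 h later at RT, fluorescence was measured.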

[12] = target: 5-hydroxytryptamine receptor 2A (Homo sapiens) (UniProt P28223); test: 5-hydroxytryptamine receptor 2A (HTR2A) small molecule antagonists, cell-based qHTS assay (AID 1963586); also: nearly all actives have a fitted effect of over 45% in size
Sequence of 5-hydroxytryptamine receptor 2A (Homo sapiens) (P28223 whole entry, looked up): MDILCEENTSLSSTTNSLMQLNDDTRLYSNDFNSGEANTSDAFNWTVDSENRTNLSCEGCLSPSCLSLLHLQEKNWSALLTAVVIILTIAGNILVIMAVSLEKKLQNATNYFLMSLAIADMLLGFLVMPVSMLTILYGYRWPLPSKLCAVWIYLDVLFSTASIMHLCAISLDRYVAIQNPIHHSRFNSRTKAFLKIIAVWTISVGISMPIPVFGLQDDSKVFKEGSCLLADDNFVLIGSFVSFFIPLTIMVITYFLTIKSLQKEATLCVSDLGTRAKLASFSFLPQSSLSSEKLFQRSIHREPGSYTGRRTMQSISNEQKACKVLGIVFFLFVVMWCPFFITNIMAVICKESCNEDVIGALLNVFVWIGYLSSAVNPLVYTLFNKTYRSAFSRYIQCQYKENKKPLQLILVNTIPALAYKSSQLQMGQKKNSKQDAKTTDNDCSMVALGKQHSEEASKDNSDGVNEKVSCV
How it was run: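 CHO cells stably expressing human HTR2A were plated for 18 h at 37 C, then loaded with calcium dye for 1 h. Compounds were preincubated 5 min at room temperature before DOI (4 nM solution) was added. Kinetic fluorescence was read for 3 min.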

[13] = target: 5-hydroxytryptamine receptor 2A (Homo sapiens) (UniProt P28223); test: 5-hydroxytryptamine receptor 2A (HTR2A) small molecule agonists, cell-based qHTS assay (AID 1963587); also: nearly all actives have a fitted effect of over 30% in size
How it was run: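 CHO cells stably expressing human HTR2A, plated 18 h, loaded with calcium dye 1 h at 37 C. Agonist mode: compounds added and intracellular calcium fluorescence recorded kinetically for 2 min at 1 sec intervals.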

[14] = target: Muscarinic acetylcholine receptor M1 (Homo sapiens) (UniProt P11229); test: Cholinergic receptor muscarinic 1 (CHRM1) small molecule antagonists, cell-based qHTS assay (AID 1963588); also: nearly all actives have a fitted effect of over 40% in size
Sequence of Muscarinic acetylcholine receptor M1 (Homo sapiens) (P11229 whole entry, looked up): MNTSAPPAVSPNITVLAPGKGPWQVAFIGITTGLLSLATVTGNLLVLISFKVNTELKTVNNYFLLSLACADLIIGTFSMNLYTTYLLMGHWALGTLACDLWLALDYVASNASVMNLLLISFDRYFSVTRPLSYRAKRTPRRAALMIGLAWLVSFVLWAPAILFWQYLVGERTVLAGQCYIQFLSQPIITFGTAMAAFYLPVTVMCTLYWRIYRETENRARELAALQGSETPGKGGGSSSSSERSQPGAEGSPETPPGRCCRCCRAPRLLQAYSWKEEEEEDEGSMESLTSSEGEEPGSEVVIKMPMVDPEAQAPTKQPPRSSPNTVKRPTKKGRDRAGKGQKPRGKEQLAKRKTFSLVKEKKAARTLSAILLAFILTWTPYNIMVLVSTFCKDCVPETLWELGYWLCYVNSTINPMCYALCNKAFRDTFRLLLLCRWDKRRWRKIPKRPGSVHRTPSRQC
How it was run: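 Compounds were tested at 15 concentrations in three independent runs. Dye-loaded CHRM1-CHO cells were exposed 5 min at room temperature before stimulation by acetylcholine added at 50nM. Intracellular calcium was read kinetically on FDSS for 3 min.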

[15] = target: Muscarinic acetylcholine receptor M1 (Homo sapiens) (UniProt P11229); test: Cholinergic receptor muscarinic 1 (CHRM1) small molecule agonists, cell-based qHTS assay (AID 1963589); also: nearly all actives have a fitted effect of over 35% in size
How it was run: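 Fluorescent calcium dye reports M1 activation in stably transfected CHO cells. Compounds, 15 concentrations, added after 1 h dye loading at 37 C; kinetic reading at 1 sec intervals.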

[16] = cAMP Responsive Elements (CRE) small molecule agonists, cell-based qHTS assay (AID 1963590)
How it was run: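 Compound exposure lasted 3 h at 37 C/5% CO2 in CRE-bla HEK 293T cells grown in assay medium with 10% dialyzed FBS and 25 mM HEPES. Reporter signal came from LiveBLAzer B/G FRET substrate, 2 h, room temperature.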

[17] = cAMP Responsive Elements (CRE) small molecule antagonists, cell-based qHTS assay (AID 1963591; active = well fitted inhibition curve with a large enough effect in the signal ratio in the repeat runs, not every such curve was filed as active; the % refers to the signal ratio)
How it was run: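 Stimulation used NKH477 at a final 0.25 uM for 3 h in compound-treated CRE-bla HEK293T cells, seeded 18 h beforehand. Reporter activity was measured with LiveBLAzer B/G FRET substrate after 2 h at room temperature.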

[18] = target: Beta-2 adrenergic receptor (Homo sapiens) (UniProt P07550); test: Adrenergic beta2 receptor (ADRB2) small molecule antagonists, cell-based qHTS assay (AID 1963592); also: series mostly up to about 92 µM; nearly all actives have a fitted effect of over 50% in size
Sequence of Beta-2 adrenergic receptor (Homo sapiens) (P07550 whole entry, looked up): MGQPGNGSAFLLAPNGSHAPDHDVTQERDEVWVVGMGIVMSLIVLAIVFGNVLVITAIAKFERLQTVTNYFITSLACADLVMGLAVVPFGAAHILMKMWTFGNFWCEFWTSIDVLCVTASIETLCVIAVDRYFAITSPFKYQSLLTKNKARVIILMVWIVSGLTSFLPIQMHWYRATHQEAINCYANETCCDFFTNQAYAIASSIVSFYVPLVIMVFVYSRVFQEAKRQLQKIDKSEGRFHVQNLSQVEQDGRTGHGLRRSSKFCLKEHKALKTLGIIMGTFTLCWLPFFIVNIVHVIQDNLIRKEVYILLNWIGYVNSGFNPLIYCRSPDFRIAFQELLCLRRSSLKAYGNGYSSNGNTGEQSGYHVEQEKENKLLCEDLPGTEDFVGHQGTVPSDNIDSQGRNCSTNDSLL
How it was run: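 Assay format: CHO-ADRB2 cells, 18-20hr seeding at 37C/5% CO2, then compound plus 1nM isoproterenol agonist mix for 0.5hr RT. Homogeneous time-resolved fluorescence cAMP detection after 1hr, expressed as 665/615 nm ratio.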

[19] = target: D(2) dopamine receptor (Homo sapiens) (UniProt P14416); test: Dopamine D2 receptor (DRD2) small molecule agonists, cell-based qHTS assay (AID 1963594); also: nearly all actives have a fitted effect of over 35% in size
Sequence of D(2) dopamine receptor (Homo sapiens) (P14416 whole entry, looked up): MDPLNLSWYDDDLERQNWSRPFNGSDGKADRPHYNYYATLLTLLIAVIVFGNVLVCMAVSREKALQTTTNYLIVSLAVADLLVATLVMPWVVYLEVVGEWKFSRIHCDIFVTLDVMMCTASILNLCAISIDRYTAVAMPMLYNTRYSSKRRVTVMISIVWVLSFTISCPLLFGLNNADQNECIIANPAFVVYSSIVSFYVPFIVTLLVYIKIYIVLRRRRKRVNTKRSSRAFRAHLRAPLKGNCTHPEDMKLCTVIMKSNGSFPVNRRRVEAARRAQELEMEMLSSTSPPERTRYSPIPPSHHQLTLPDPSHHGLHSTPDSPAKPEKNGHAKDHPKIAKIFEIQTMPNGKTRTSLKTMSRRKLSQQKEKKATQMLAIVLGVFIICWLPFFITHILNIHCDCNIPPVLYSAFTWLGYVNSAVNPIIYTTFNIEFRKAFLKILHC
How it was run: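 HEK293 cells stably expressing human DRD2, pre-treated with PDE inhibitor Ro20-1724 (0.1 mM final) and compound 10 min at room temperature, then stimulated with NKH477 (200nM […]) for 30 min. cAMP read by HTRF (665/620 nm).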

[20] = target: D(2) dopamine receptor (Homo sapiens) (UniProt P14416); test: Dopamine D2 receptor (DRD2) small molecule antagonists, cell-based qHTS assay (AID 1963595; active = well fitted inhibition curve with a large enough effect in the signal ratio in the repeat runs, with a control signal flat; the % refers to the signal ratio)
How it was run: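 Antagonist mode in DRD2-HEK293 cells: after compound addition with 0.1 mM Ro20-1724, cells received quinpirole (12 nM) and NKH477 (200 nM) for 30 min at room temperature; HTRF cAMP read after 1 h detection.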

Measured: Potency

CCC(=O)OC
inactive: [1] | [2] | [3] | [4] | [5] | [6] | [7] | [8] | [9] | [10] | [11] | [12] | [13] | [14] | [15] | [16] | [17] | [18] | [19] | [20]

C/C=C(\C)C(=O)OCc1ccccc1
inactive: [1] | [2] | [3] | [4] | [5] | [6] | [7] | [8] | [9] | [10] | [11] | [12] | [13] | [14] | [15] | [16] | [17] | [18] | [19] | [20]

Cc1ccccc1OCC1CO1 (centres undefined)
inactive: [1] | [2] | [3] | [4] | [5] | [6] | [7] | [8] | [9] | [10] | [11] | [12] | [13] | [14] | [15] | [16] | [17] | [18] | [20]

Nc1ccccc1S(=O)(=O)O
inactive: [1] | [2] | [3] | [4] | [5] | [6] | [7] | [8] | [9] | [10] | [11] | [12] | [13] | [14] | [15] | [16] | [17] | [18] | [19] | [20]

COC(=O)c1sccc1S(N)(=O)=O
inactive: [1] | [2] | [3] | [4] | [5] | [6] | [7] | [8] | [9] | [10] | [11] | [12] | [13] | [14] | [15] | [16] | [17] | [18] | [19] | [20]

C[C@H]1C[C@@H](O)CC(C)(C)C1
inactive: [1] | [2] | [3] | [4] | [5] | [6] | [7] | [8] | [9] | [10] | [11] | [12] | [13] | [14] | [15] | [16] | [17] | [18] | [19] | [20]

CC(C)(C)C1CCCCC1O (centres undefined)
inactive: [1] | [2] | [3] | [4] | [5] | [6] | [7] | [8] | [9] | [10] | [11] | [12] | [13] | [14] | [15] | [16] | [17] | [18] | [19] | [20]

O=C(O)[C@H](O)[C@@H](O)[C@H](O[C@@H]1O[C@H](CO)[C@H](O)[C@H](O)[C@H]1O)[C@H](O)CO
inactive: [1] | [2] | [3] | [4] | [5] | [6] | [7] | [8] | [9] | [10] | [11] | [12] | [13] | [14] | [15] | [16] | [17] | [18] | [19] | [20]

CO[C@@H]1[C@@H](O[C@@H]2O[C@H](C)[C@@H](O[C@H]3C[C@@](C)(O)[C@@H](O)[C@H](C)O3)[C@H](N(C)C)[C@H]2O)[C@@H](CC=O)C[C@@H](C)[C@@H](O[C@@H]2CC[C@H](N(C)C)[C@@H](C)O2)/C=C/C=C/C[C@@H](C)OC(=O)C[C@H]1OC(C)=O
inactive: [1] | [2] | [3] | [4] | [5] | [6] | [7] | [8] | [9] | [10] | [11] | [12] | [13] | [14] | [15] | [16] | [17] | [18] | [19] | [20]

CCNc1nc(N)nc(Cl)n1
inactive: [1] | [2] | [3] | [4] | [5] | [6] | [7] | [8] | [9] | [10] | [11] | [12] | [13] | [14] | [15] | [16] | [17] | [18] | [19] | [20]

Cc1ncc(CO)c(CN)c1O
inactive: [1] | [2] | [3] | [4] | [5] | [6] | [7] | [8] | [9] | [10] | [11] | [12] | [13] | [14] | [15] | [16] | [17] | [18] | [19] | [20]

C=C(C)C(=O)NCCC[N+](C)(C)C
inactive: [1] | [2] | [3] | [4] | [5] | [6] | [7] | [8] | [9] | [10] | [11] | [12] | [13] | [14] | [15] | [16] | [17] | [18] | [19] | [20]

C[Si]1(C)O[Si](C)(C)O[Si](C)(C)O[Si](C)(C)O[Si](C)(C)O1
inactive: [1] | [2] | [3] | [4] | [5] | [6] | [7] | [8] | [9] | [10] | [11] | [12] | [13] | [14] | [15] | [16] | [17] | [18] | [19] | [20]

COc1nc(C)nc(NC(=O)NS(=O)(=O)c2ccccc2OCCCl)n1
inactive: [1] | [2] | [3] | [4] | [5] | [6] | [7] | [8] | [9] | [10] | [11] | [12] | [13] | [14] | [15] | [16] | [17] | [18] | [19] | [20]
